According to PubChem BioAssay (NCI):
This is part of a sample that, as a whole, favours compounds with a hit. Of some 79,000 tested, about 15% had one in any assay. Values without a mark were called inactive. Cut-off read from the data, not from the text of the source: active = growth inhibition above about 70%; inactive = the rest.

Assay: NCI Yeast Anticancer Drug Screen. Data for the sgs1 mgt1 strain (AID 161);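 note: 0% = growth of cultures given vehicle only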
Details: S. cerevisiae sgs1 mgt1 strain, at 50.0 µM, stronger effect = higher value
Outline: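 Yeast cells carrying a defined DNA-repair defect were exposed to test compounds. Growth inhibition was measured relative to vehicle-treated controls.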

Q: For `Cc1cccc(OC(=O)Oc2cccc(C)c2)c1`, which growth inhibition is on record?
A: -4.35%

Q: With `CC(=O)O[C@]12CCCCCCC1C1(O)C(O)CCC[C@H]12` (stereo not given in full) as the compound, how does the growth inhibition read?
A: -53.2%

Q: For `COC(=O)C1C(COS(C)(=O)=O)ON2CCC(OC)(OC)C12` (stereo not given), which growth inhibition is on record?
A: 17.8%

Q: Which growth inhibition does the source give for `COc1ccc(/C=C2\C=Cc3ccccc32)cc1OC` here?
A: 0.7%

Q: For `C[C@@H]1CN(c2ccccc2)C[C@H](C)OS(=O)O1` (stereo not given in full), which growth inhibition is on record?
A: -12.8%

Q: With `CN(C)C(=O)Nc1cccc(OC(=O)NCCCl)c1` as the compound, how does the growth inhibition read?
A: 30.7%

Q: Which growth inhibition does the source give for `O=COC1CCCCCC1` here?
A: -11.1%

Q: Which growth inhibition does the source give for `O=C(NC1(C(=O)O)CCCC1)C(F)(F)F` here?
A: -14.2%

Q: For `Cc1cc(Cl)cc(Cl)c1OCC(=O)Nc1ccc(Cl)cc1`, which growth inhibition is on record?
A: 8.5%

Q: With `CC(=O)N(C)Cc1c(O)ccc2ccccc12` as the compound, how does the growth inhibition read?
A: -9.9%

Q: For `CC1=CC(=O)C(=O)c2ccccc21`, which growth inhibition is on record?
A: -5.5%

Q: With `CCOC(=O)/C=C/c1ccc(F)cc1` as the compound, how does the growth inhibition read?
A: 18.1%

Q: With `Cc1c(O)c(=O)ccn1C1OC(CO)C(O)C1O` (stereo not given) as the compound, how does the growth inhibition read?
A: 25.5%

Q: For `COc1ccc(NNc2ccc(OC)cc2)cc1`, which growth inhibition is on record?
A: -4.7%

Q: With `O=C(/C=C/C(=O)NCc1ccccc1)NCc1ccccc1` as the compound, how does the growth inhibition read?
A: 16.9%

Q: With `COc1ccc(C(=O)C(C)(c2nc3n(c2O)C(=N)N=N3)c2nc3n(c2O)C(=N)N=N3)cc1` (stereo not given) as the compound, how does the growth inhibition read?
A: 0.75%

Q: With `O=C1c2ccccc2C(=O)N1CC(F)(F)F` as the compound, how does the growth inhibition read?
A: -9.5%

Q: For `O=C(c1cccc([N+](=O)[O-])c1)N1CCCCC1`, which growth inhibition is on record?
A: 16.2%

Q: For `O=C1C(Cl)=C(NC(CO)(CO)CO)C(=O)c2ccccc21`, which growth inhibition is on record?
A: -6.05%

Q: Which growth inhibition does the source give for `CCNC(=O)c1ccc(Cl)cc1` here?
A: 8.55%

Q: With `CC(=O)c1cccc(NC(=O)Nc2ccc(Nc3ccccc3)cc2)c1` as the compound, how does the growth inhibition read?
A: 5.6%

Q: With `CC(=O)OC1CCC2(C)C(=CCC3C2CCC2(C)C(/C(C)=N/NC(N)=O)CCC32)C1` (stereo not given) as the compound, how does the growth inhibition read?
A: -0.1%

Q: For `O=c1oc2ccccc2cc1S(=O)(=O)c1ccccc1`, which growth inhibition is on record?
A: 1.4%

Q: Which growth inhibition does the source give for `COc1cccc(OC)c1/C=C1\N=C(c2ccccc2)OC1=O` here?
A: 2.55%

Q: For `CC1C(=O)C(O)CC2C1(C)CCC1C2(C)CCC2(C)C3CC(C)(C)CCC3(C)CCC12C` (stereo not given), which growth inhibition is on record?
A: -6.45%

Q: Which growth inhibition does the source give for `Clc1ccccc1SSc1ccccc1Cl` here?
A: 22.2%

Q: Which growth inhibition does the source give for `O=C(Nc1ccccc1-c1n[nH]c(=S)[nH]c1=O)C(F)(F)F` here?
A: -10.3%

Q: With `OCCCN1CCCCC1` as the compound, how does the growth inhibition read?
A: 1.05%

Q: For `COc1cc(/C=C(\C#N)C(N)=O)cc(Br)c1O`, which growth inhibition is on record?
A: 15.9%

Q: Which growth inhibition does the source give for `CCCCNC(=O)Oc1cccc2ccccc12` here?
A: 7.7%

Q: For `COC(=O)N/N=C(\C)C(CN1CCCCC1)C(C1=C(O)c2ccccc2OC1)c1ccccc1` (stereo not given), which growth inhibition is on record?
A: 5.25%

Q: Which growth inhibition does the source give for `CC(=O)OC1COC(n2c(=S)n(-c3ccccc3)c(=O)c3cc(Br)ccc32)C(OC(C)=O)C1OC(C)=O` (stereo not given) here?
A: 8.45%

Q: Which growth inhibition does the source give for `CCCCS(=O)(=O)CCC(N)P(=O)(O)O` (stereo not given) here?
A: -43.2%

Q: For `COc1ccc(C=O)c(C)c1`, which growth inhibition is on record?
A: 4.15%

Q: Which growth inhibition does the source give for `O=C(CCN1C(=O)c2ccccc2C1=O)NCS(=O)(=O)O` here?
A: -11.1%

Q: Which growth inhibition does the source give for `Nc1ccc(S(=O)(=O)Nc2nc(CN3CCCCC3)cs2)cc1` here?
A: 3.3%

Q: With `CC(=O)OCC1OC(n2cc(F)c(=O)[nH]c2=O)C(NC(=O)N(CCCl)N=O)C(OC(C)=O)C1OC(C)=O` (stereo not given) as the compound, how does the growth inhibition read?
A: 12.8%

Q: With `CN(C)NC(=O)Nc1ccc2ccccc2c1` as the compound, how does the growth inhibition read?
A: -8.55%

Q: With `CCC(=O)Oc1ccc(Cl)cc1C` as the compound, how does the growth inhibition read?
A: 1.75%

Q: Which growth inhibition does the source give for `CC1(C)CC(=O)OC/C=C\CC(Cc2ccccc2)C(=O)C1` (stereo not given) here?
A: -12.3%

Assay: NCI Yeast Anticancer Drug Screen. Data for the cln2 rad14 strain (AID 165);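 note: 0% = growth equal to vehicle treated cultures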
Details: S. cerevisiae cln2 rad14 strain, at 50.0 µM, stronger effect = higher value
Outline: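 Readout is yeast growth inhibition versus vehicle-treated controls, using a strain with cln2 and rad14 alterations exposed to compound.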

Q: Which growth inhibition does the source give for `Cc1cccc(OC(=O)Oc2cccc(C)c2)c1` here?
A: -15.7%

Q: Which growth inhibition does the source give for `CC(=O)O[C@]12CCCCCCC1C1(O)C(O)CCC[C@H]12` (stereo not given in full) here?
A: -8.95%

Q: For `COC(=O)C1C(COS(C)(=O)=O)ON2CCC(OC)(OC)C12` (stereo not given), which growth inhibition is on record?
A: -15.8%

Q: For `COc1ccc(/C=C2\C=Cc3ccccc32)cc1OC`, which growth inhibition is on record?
A: 13.4%

Q: Which growth inhibition does the source give for `C[C@@H]1CN(c2ccccc2)C[C@H](C)OS(=O)O1` (stereo not given in full) here?
A: -16.6%

Q: With `CN(C)C(=O)Nc1cccc(OC(=O)NCCCl)c1` as the compound, how does the growth inhibition read?
A: 0.9%

Q: For `O=COC1CCCCCC1`, which growth inhibition is on record?
A: 7.9%

Q: For `O=C(NC1(C(=O)O)CCCC1)C(F)(F)F`, which growth inhibition is on record?
A: -25.3%

Q: With `Cc1cc(Cl)cc(Cl)c1OCC(=O)Nc1ccc(Cl)cc1` as the compound, how does the growth inhibition read?
A: 4%

Q: Which growth inhibition does the source give for `CC(=O)N(C)Cc1c(O)ccc2ccccc12` here?
A: -9.4%

Q: With `CC1=CC(=O)C(=O)c2ccccc21` as the compound, how does the growth inhibition read?
A: 10.4%

Q: With `CCOC(=O)/C=C/c1ccc(F)cc1` as the compound, how does the growth inhibition read?
A: 11.2%

Q: For `Cc1c(O)c(=O)ccn1C1OC(CO)C(O)C1O` (stereo not given), which growth inhibition is on record?
A: -2.9%

Q: Which growth inhibition does the source give for `COc1ccc(NNc2ccc(OC)cc2)cc1` here?
A: 17.9%

Q: With `O=C(/C=C/C(=O)NCc1ccccc1)NCc1ccccc1` as the compound, how does the growth inhibition read?
A: -11.1%

Q: With `COc1ccc(C(=O)C(C)(c2nc3n(c2O)C(=N)N=N3)c2nc3n(c2O)C(=N)N=N3)cc1` (stereo not given) as the compound, how does the growth inhibition read?
A: -8.85%

Q: With `O=C1c2ccccc2C(=O)N1CC(F)(F)F` as the compound, how does the growth inhibition read?
A: 8.25%

Q: For `O=C(c1cccc([N+](=O)[O-])c1)N1CCCCC1`, which growth inhibition is on record?
A: -17.1%

Q: Which growth inhibition does the source give for `O=C1C(Cl)=C(NC(CO)(CO)CO)C(=O)c2ccccc21` here?
A: 1.6%

Q: Which growth inhibition does the source give for `CCNC(=O)c1ccc(Cl)cc1` here?
A: 0.65%

Q: Which growth inhibition does the source give for `CC(=O)c1cccc(NC(=O)Nc2ccc(Nc3ccccc3)cc2)c1` here?
A: 2.6%

Q: For `CC(=O)OC1CCC2(C)C(=CCC3C2CCC2(C)C(/C(C)=N/NC(N)=O)CCC32)C1` (stereo not given), which growth inhibition is on record?
A: -39.6%

Q: With `O=c1oc2ccccc2cc1S(=O)(=O)c1ccccc1` as the compound, how does the growth inhibition read?
A: -53.1%

Q: With `COc1cccc(OC)c1/C=C1\N=C(c2ccccc2)OC1=O` as the compound, how does the growth inhibition read?
A: -56.9%

Q: Which growth inhibition does the source give for `CC1C(=O)C(O)CC2C1(C)CCC1C2(C)CCC2(C)C3CC(C)(C)CCC3(C)CCC12C` (stereo not given) here?
A: 1.2%

Q: With `Clc1ccccc1SSc1ccccc1Cl` as the compound, how does the growth inhibition read?
A: -9.2%

Q: For `O=C(Nc1ccccc1-c1n[nH]c(=S)[nH]c1=O)C(F)(F)F`, which growth inhibition is on record?
A: -7.35%

Q: For `OCCCN1CCCCC1`, which growth inhibition is on record?
A: 15.8%

Q: With `COc1cc(/C=C(\C#N)C(N)=O)cc(Br)c1O` as the compound, how does the growth inhibition read?
A: 8.65%

Q: Which growth inhibition does the source give for `CCCCNC(=O)Oc1cccc2ccccc12` here?
A: -4.35%

Q: Which growth inhibition does the source give for `COC(=O)N/N=C(\C)C(CN1CCCCC1)C(C1=C(O)c2ccccc2OC1)c1ccccc1` (stereo not given) here?
A: 17.1%

Q: With `CC(=O)OC1COC(n2c(=S)n(-c3ccccc3)c(=O)c3cc(Br)ccc32)C(OC(C)=O)C1OC(C)=O` (stereo not given) as the compound, how does the growth inhibition read?
A: 15.8%

Q: For `CCCCS(=O)(=O)CCC(N)P(=O)(O)O` (stereo not given), which growth inhibition is on record?
A: -33.8%

Q: Which growth inhibition does the source give for `COc1ccc(C=O)c(C)c1` here?
A: 15.3%

Q: Which growth inhibition does the source give for `O=C(CCN1C(=O)c2ccccc2C1=O)NCS(=O)(=O)O` here?
A: -47.5%

Q: Which growth inhibition does the source give for `Nc1ccc(S(=O)(=O)Nc2nc(CN3CCCCC3)cs2)cc1` here?
A: -38.5%

Q: For `CC(=O)OCC1OC(n2cc(F)c(=O)[nH]c2=O)C(NC(=O)N(CCCl)N=O)C(OC(C)=O)C1OC(C)=O` (stereo not given), which growth inhibition is on record?
A: 10.8%

Q: Which growth inhibition does the source give for `CN(C)NC(=O)Nc1ccc2ccccc2c1` here?
A: -41%

Q: Which growth inhibition does the source give for `CCC(=O)Oc1ccc(Cl)cc1C` here?
A: 5.55%

Q: With `CC1(C)CC(=O)OC/C=C\CC(Cc2ccccc2)C(=O)C1` (stereo not given) as the compound, how does the growth inhibition read?
A: 6.8%
